Assay results: the supplement of paper PMC10849652
The full data set covers some 7,900 targets. This sample favours those with a hit. About 0.6% of all pairs of compound and target were hits.

compound: CON(C)C(=O)N1N=C(c2cc(F)ccc2F)S[C@@]1(CCCN)c1ccccc1 [filanesib]; assay: log2 fold change, soluble protein after heating vs DMSO (PISA); higher = thermal stabilisation; K562 cells, 10 uM, 30 min; active = over 0.2 and 3.5 SD of the protein, either way, in both replicates (recomputed)
Method in brief: (§1)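 K562 cells at 2×10^6 cells/mL were exposed to 10 μM compound for 30 min, then aliquots were heated for 3 min across 48°C-58°C, pooled, and extracted in PBS containing 0.5% NP-40 at 4°C. The supernatant after 21,000xg for 90 min was taken as soluble protein and measured by TMTpro 16plex LC-MS/MS with channel sums equalised. Thermal stability is reported relative to control samples, with values from duplicates. Fold changes are given on a log2 scale.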

Chain of UniProt Q00577 (Q00577 whole entry, looked up): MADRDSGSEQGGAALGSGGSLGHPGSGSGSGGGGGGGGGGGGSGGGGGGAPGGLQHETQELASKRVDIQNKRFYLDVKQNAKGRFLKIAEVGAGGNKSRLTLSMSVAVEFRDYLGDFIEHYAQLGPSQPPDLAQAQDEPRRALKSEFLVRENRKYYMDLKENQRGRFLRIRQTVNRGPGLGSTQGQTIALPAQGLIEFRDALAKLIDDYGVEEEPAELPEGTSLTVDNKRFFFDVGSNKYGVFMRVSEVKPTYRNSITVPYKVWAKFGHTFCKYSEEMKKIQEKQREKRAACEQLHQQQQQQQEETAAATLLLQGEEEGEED
Chain of UniProt Q13362 (Q13362 whole entry, looked up): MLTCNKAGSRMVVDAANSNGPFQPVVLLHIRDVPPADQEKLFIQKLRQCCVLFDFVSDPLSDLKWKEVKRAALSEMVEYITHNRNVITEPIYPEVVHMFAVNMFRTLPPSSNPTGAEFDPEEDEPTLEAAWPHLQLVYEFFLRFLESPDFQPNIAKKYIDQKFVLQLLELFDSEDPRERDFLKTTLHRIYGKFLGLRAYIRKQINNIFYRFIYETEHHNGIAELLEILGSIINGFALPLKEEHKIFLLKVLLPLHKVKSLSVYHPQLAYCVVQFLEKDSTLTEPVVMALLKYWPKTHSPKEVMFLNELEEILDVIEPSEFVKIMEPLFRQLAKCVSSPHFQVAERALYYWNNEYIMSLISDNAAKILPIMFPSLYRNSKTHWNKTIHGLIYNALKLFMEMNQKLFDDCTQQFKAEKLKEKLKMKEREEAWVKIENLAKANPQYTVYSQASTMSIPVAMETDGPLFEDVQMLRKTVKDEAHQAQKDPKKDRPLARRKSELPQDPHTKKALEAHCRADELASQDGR
Chain of UniProt Q9BRX2 (Q9BRX2 whole entry, looked up): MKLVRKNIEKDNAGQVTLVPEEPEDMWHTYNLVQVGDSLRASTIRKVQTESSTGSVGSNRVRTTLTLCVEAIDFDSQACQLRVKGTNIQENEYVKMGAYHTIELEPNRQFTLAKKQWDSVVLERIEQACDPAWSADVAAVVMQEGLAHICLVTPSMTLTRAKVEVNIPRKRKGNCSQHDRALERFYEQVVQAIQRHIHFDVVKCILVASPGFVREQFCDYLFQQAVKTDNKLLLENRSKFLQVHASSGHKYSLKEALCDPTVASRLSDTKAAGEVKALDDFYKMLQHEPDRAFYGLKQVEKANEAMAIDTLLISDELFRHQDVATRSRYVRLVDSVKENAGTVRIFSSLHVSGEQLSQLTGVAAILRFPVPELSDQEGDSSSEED
Chain of UniProt Q9UKL6 (Q9UKL6 whole entry, looked up): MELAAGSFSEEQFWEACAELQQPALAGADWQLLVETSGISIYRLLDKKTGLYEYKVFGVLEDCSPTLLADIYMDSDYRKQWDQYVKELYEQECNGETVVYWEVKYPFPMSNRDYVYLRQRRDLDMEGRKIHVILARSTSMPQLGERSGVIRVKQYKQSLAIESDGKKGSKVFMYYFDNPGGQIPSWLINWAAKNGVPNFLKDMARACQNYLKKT
Chain of UniProt Q13200 (Q13200 whole entry, looked up): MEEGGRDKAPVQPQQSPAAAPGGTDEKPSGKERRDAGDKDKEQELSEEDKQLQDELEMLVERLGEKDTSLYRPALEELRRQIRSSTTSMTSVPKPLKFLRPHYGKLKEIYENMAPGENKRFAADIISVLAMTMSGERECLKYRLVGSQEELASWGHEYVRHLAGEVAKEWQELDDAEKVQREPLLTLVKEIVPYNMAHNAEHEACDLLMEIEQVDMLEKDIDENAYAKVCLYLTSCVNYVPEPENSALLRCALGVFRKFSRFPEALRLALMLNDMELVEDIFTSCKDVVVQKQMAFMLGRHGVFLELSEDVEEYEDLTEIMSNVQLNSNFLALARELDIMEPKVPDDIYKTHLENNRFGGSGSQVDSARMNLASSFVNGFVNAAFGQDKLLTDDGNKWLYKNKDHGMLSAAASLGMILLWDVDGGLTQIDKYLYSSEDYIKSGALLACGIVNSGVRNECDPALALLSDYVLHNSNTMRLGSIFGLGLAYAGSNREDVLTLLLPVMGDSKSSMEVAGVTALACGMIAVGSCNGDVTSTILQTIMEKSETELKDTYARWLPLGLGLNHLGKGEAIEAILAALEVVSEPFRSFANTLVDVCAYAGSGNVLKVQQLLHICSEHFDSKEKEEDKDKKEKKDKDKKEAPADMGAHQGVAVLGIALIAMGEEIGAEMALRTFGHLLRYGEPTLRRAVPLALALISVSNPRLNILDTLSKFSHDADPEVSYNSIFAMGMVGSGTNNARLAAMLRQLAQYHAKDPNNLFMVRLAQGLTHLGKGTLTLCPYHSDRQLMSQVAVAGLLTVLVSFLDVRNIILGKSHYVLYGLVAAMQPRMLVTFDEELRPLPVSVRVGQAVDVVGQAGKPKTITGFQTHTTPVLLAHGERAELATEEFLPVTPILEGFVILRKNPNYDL
Chain of UniProt Q969N2 (Q969N2 whole entry, looked up): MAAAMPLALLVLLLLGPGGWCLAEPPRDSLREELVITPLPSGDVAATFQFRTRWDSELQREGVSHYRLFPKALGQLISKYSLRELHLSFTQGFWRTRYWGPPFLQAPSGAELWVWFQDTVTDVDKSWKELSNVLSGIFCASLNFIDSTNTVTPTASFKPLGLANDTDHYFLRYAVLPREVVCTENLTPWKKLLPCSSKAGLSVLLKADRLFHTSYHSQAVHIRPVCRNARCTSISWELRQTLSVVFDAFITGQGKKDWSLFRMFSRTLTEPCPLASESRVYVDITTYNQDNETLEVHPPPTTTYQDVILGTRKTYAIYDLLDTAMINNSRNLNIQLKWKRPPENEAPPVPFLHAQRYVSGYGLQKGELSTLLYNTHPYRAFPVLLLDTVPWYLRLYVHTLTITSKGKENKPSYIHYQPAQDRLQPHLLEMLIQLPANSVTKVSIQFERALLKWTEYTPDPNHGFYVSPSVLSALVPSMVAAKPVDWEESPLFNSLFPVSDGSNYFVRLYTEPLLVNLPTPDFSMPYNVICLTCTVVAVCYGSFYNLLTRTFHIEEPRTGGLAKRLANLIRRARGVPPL
Chain of UniProt O75400 (O75400 whole entry, looked up): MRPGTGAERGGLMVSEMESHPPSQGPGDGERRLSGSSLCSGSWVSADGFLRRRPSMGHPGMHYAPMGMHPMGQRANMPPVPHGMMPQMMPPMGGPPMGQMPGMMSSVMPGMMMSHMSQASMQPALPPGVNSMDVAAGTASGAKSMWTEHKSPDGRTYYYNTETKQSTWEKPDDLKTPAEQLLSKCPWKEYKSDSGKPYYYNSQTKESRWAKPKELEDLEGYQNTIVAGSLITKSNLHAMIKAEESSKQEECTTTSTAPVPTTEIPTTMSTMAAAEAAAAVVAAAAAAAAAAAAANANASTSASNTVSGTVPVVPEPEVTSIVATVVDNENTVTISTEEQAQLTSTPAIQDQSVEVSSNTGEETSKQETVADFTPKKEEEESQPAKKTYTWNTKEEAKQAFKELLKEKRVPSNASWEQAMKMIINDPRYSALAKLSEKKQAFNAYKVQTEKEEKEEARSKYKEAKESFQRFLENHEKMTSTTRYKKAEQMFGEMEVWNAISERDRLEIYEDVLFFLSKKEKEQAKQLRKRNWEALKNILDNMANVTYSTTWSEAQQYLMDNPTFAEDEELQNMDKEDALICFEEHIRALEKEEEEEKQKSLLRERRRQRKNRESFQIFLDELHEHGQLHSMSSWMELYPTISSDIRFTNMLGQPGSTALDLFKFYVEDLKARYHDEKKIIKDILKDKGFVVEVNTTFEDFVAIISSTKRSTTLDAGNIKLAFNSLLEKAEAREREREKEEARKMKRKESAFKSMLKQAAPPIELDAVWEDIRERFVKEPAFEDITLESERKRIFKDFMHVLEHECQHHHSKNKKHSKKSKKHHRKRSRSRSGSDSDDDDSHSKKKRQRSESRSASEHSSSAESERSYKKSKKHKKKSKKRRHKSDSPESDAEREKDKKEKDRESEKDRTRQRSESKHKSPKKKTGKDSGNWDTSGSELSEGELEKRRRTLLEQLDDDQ
Chain of UniProt Q96AD5 (Q96AD5 whole entry, looked up): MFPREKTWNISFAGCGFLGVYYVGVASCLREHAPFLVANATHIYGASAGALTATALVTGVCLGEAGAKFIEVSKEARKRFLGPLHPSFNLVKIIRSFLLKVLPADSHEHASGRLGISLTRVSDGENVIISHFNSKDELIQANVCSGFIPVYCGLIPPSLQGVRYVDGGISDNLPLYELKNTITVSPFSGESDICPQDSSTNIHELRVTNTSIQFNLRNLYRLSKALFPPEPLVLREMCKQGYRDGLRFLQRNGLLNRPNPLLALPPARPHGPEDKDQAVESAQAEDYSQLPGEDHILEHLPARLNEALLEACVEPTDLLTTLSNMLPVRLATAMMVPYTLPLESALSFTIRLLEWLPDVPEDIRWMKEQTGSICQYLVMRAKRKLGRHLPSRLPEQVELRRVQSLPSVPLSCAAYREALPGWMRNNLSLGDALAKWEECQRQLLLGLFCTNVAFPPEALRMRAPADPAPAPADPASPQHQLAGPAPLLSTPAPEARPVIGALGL
Chain of UniProt P17980 (P17980 whole entry, looked up): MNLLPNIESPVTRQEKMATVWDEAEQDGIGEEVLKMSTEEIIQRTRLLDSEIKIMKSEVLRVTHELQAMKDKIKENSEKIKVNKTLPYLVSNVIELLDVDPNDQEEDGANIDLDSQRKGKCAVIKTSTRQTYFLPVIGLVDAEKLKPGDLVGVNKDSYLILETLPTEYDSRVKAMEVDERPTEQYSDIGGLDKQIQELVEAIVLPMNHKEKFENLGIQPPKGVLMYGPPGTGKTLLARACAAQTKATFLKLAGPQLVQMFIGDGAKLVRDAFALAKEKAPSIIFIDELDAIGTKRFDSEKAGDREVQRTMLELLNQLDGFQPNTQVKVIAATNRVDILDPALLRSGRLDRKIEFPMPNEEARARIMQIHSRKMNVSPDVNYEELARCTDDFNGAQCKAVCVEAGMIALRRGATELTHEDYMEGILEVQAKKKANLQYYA
Chain of UniProt Q9Y2Y1 (Q9Y2Y1 whole entry, looked up): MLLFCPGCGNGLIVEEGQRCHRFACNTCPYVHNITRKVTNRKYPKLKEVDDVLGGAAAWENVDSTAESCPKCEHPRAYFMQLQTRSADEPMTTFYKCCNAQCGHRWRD

Target	log2 fold change
PPP6R1 (UniProt Q9UPN7)	-0.072 (inactive)
PLIN2 (UniProt Q99541)	-0.44 (active)
PELP1 (UniProt Q8IZL8)	-0.022 (inactive)
PCGF2 (UniProt P35227)	0.055 (inactive)
PTPN23 (UniProt Q9H3S7)	0.038 (inactive)
PBK (UniProt Q96KB5)	0.056 (inactive)
POTEI (UniProt P0CG38)	0.04 (inactive)
PDE4DIP isoform 4 (UniProt Q5VU43)	-0.057 (inactive)
PSMD2 (UniProt Q13200)	0.051 (inactive)
PPT2 isoform 3 (UniProt Q9UMR5)	0.008 (inactive)
PLA2G15 (UniProt Q8NCC3)	-0.076 (inactive)
PRPF38B (UniProt Q5VTL8)	0.163 (inactive)
PELO (UniProt Q9BRX2)	0.128 (inactive)
PIGT (UniProt Q969N2)	0 (inactive)
PRKCQ (UniProt Q04759)	-0.027 (inactive)
PDCD6IP (UniProt Q8WUM4)	-0.022 (inactive)
PRIM2 (UniProt P49643)	-0.139 (inactive)
POLR2B (UniProt P30876)	0.031 (inactive)
PIP4P2 (UniProt Q8N4L2)	-0.383 (active)

Target	log2 fold change
PTMA (UniProt P06454)	-0.093 (inactive)
POLD3 (UniProt Q15054)	-0.176 (inactive)
PCTP (UniProt Q9UKL6)	-0.175 (inactive)
PSMC3 (UniProt P17980)	0.043 (inactive)
POLR3K (UniProt Q9Y2Y1)	-0.03 (inactive)
PPP2R5C isoform 4 (UniProt Q13362)	-0.018 (inactive)
PCYT1A (UniProt P49585)	-0.005 (inactive)
PEF1 (UniProt Q9UBV8)	-0.038 (inactive)
PITRM1 isoform 2 (UniProt Q5JRX3)	-0.229 (active)
PURA (UniProt Q00577)	0.277 (inactive)
PPIL1 (UniProt Q9Y3C6)	0.05 (inactive)
PIKFYVE (UniProt Q9Y2I7)	-0.036 (inactive)
PNPLA8 (UniProt Q9NP80)	0.006 (inactive)
PNPLA2 (UniProt Q96AD5)	-0.134 (inactive)
PGGT1B (UniProt P53609)	0.047 (inactive)
PI4K2A (UniProt Q9BTU6)	-0.066 (inactive)
PRPF40A (UniProt O75400)	0.135 (inactive)
POLD1 (UniProt P28340)	-0.038 (inactive)

compound: CO[C@H]1C[C@@H]2CC[C@@H](C)[C@@](O)(O2)C(=O)C(=O)N2CCCC[C@H]2C(=O)O[C@H]([C@H](C)C[C@@H]2CC[C@H](n3cnnn3)[C@H](OC)C2)CC(=O)[C@H](C)/C=C(\C)[C@@H](O)[C@@H](OC)C(=O)[C@H](C)C[C@H](C)/C=C/C=C/C=C/1C [zotarolimus]; assay: as above
Method in brief: as §1

Target	log2 fold change
PPP6R1 (UniProt Q9UPN7)	-0.005 (inactive)
PLIN2 (UniProt Q99541)	-0.041 (inactive)
PELP1 (UniProt Q8IZL8)	0.012 (inactive)
PCGF2 (UniProt P35227)	0.03 (inactive)
PTPN23 (UniProt Q9H3S7)	0.059 (inactive)
PBK (UniProt Q96KB5)	0.112 (inactive)
POTEI (UniProt P0CG38)	0.025 (inactive)
PDE4DIP isoform 4 (UniProt Q5VU43)	-0.046 (inactive)
PSMD2 (UniProt Q13200)	-0.015 (inactive)
PPT2 isoform 3 (UniProt Q9UMR5)	-0.019 (inactive)
PLA2G15 (UniProt Q8NCC3)	-0.007 (inactive)
PRPF38B (UniProt Q5VTL8)	0.016 (inactive)
PELO (UniProt Q9BRX2)	0.158 (inactive)
PIGT (UniProt Q969N2)	0.012 (inactive)
PRKCQ (UniProt Q04759)	0.052 (inactive)
PDCD6IP (UniProt Q8WUM4)	0.079 (inactive)
PRIM2 (UniProt P49643)	-0.132 (inactive)
POLR2B (UniProt P30876)	-0.012 (inactive)
PIP4P2 (UniProt Q8N4L2)	0.027 (inactive)

Target	log2 fold change
PTMA (UniProt P06454)	-0.054 (inactive)
POLD3 (UniProt Q15054)	0.123 (inactive)
PCTP (UniProt Q9UKL6)	-0.066 (inactive)
PSMC3 (UniProt P17980)	0.001 (inactive)
POLR3K (UniProt Q9Y2Y1)	-0.063 (inactive)
PPP2R5C isoform 4 (UniProt Q13362)	-0.019 (inactive)
PCYT1A (UniProt P49585)	0.035 (inactive)
PEF1 (UniProt Q9UBV8)	0.041 (inactive)
PITRM1 isoform 2 (UniProt Q5JRX3)	0.124 (inactive)
PURA (UniProt Q00577)	-0.093 (inactive)
PPIL1 (UniProt Q9Y3C6)	-0.008 (inactive)
PIKFYVE (UniProt Q9Y2I7)	-0.074 (inactive)
PNPLA8 (UniProt Q9NP80)	-0.077 (inactive)
PNPLA2 (UniProt Q96AD5)	0.002 (inactive)
PGGT1B (UniProt P53609)	-0.006 (inactive)
PI4K2A (UniProt Q9BTU6)	-0.037 (inactive)
PRPF40A (UniProt O75400)	0.029 (inactive)
POLD1 (UniProt P28340)	0.007 (inactive)
